PubChem BioAssay (NCI)
About 83,000 compounds went through this panel and 20% of them were active in at least one assay; those are over-represented in the sample as a whole.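 Growth was measured after 48 h exposure to one concentration of compound in 96-well plates. Values under 10 count as active.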 Active and inactive are the calls of the source.

Assays:
Experiment in all cases: NCI-60 one-dose screen, 48 h (100 = growth as untreated, 0 = no growth, -100 = all killed)
[1] = test system: SR leukemia; conditions: 10 µM
[2] = test system: RPMI-8226 leukemia; conditions: 10 µM
[3] = test system: OVCAR-8 ovarian; conditions: 10 µM
[4] = test system: OVCAR-5 ovarian; conditions: 10 µM
[5] = test system: SK-OV-3 ovarian; conditions: 10 µM
[6] = test system: OVCAR-3 ovarian; conditions: 10 µM
[7] = test system: HS 578T breast; conditions: 10 µM
[8] = test system: NCI/ADR-RES ovarian; conditions: 10 µM
[9] = test system: T-47D breast; conditions: 10 µM
[10] = test system: MDA-MB-435 melanoma; conditions: 10 µM
[11] = test system: SW-620 colon; conditions: 10 µM
[12] = test system: MCF7 breast; conditions: 10 µM unless noted
[13] = test system: HCT-116 colon; conditions: 10 µM
[14] = test system: HCC-2998 colon; conditions: 10 µM
[15] = test system: KM12 colon; conditions: 10 µM
[16] = test system: OVCAR-4 ovarian; conditions: 10 µM
[17] = test system: BT-549 breast; conditions: 10 µM
[18] = test system: IGROV1 ovarian; conditions: 10 µM

Measured: growth

O=C(c1ccccc1)C1CCC1
inactive: [1] 92.7% | [2] 98.9% | [3] 99.1% | [4] 109% | [5] 100% | [6] 108% | [7] 115% | [8] 107% | [9] 99.7% | [10] 112% | [11] 103% | [12] 71.5% | [13] 106% | [14] 100% | [15] 105%

Cc1cc(C(C)(C)C)cc(C)c1Br
inactive: [1] 84.9% | [2] 95.1% | [3] 111% | [4] 105% | [16] 115% | [6] 120% | [7] 99.6% | [8] 111% | [9] 115% | [17] 104% | [10] 110% | [11] 104% | [12] 103% | [13] 97.6% | [14] 99.4% | [15] 105%

Nc1ncnc2c1nc(N)n2C1OC(CO)C(O)C1O (stereo not given)
active: [1] -3.14% | [2] 5.98% | [3] 2.25% | [4] -12.9% | [16] -2.8% | [6] -12.9% | [7] -13.9% | [8] -45.2% | [9] -46.3% | [17] -83.6% | [10] -80.3% | [11] -11.8% | [12] -20.5% | [13] 1.19% | [14] -82% | [15] -77.3%

N#CC1(Nc2ccc3c4c(cccc24)CC3)CCCCC1
inactive: [1] 75.4% | [2] 77% | [3] 99.6% | [4] 110% | [18] 88.3% | [6] 111% | [7] 97.2% | [8] 103% | [9] 54.9% | [17] 96.3% | [10] 99% | [11] 110% | [12] 15.4% | [13] 108% | [14] 116% | [15] 90.1%

O=C(CCl)Nc1ccc2c(c1)C(=O)c1ccc(NC(=O)CCl)cc1C2=O
active: [1] -27.1% | [2] -40.3% | [3] -23% | [16] -43% | [5] -9.68% | [6] -93.2% | [8] -53.8% | [9] -48.7% | [17] -91% | [10] -71.6% | [11] -61.7% | [12] -60.7% | [13] -79.8% | [14] -77.8% | [15] -72.2%

CCc1ccc(/C(C#N)=C/C=C/c2ccccc2)cc1
active: [1] 3.53% | [2] 3.92% | [6] -11.2% | [8] 8.57% | [10] -17.5%
inactive: [3] 34.3% | [4] 77.7% | [18] 35.9% | [7] 39.7% | [9] 35.3% | [17] 68.5% | [11] 21% | [12] 16.2% | [13] 33.5% | [14] 60.8% | [15] 35.1%

Cc1ccc(/C(C#N)=C/c2ccc3c(c2)OCO3)cc1
inactive: [1] 25.5% | [2] 77% | [3] 94% | [4] 112% | [5] 82.8% | [18] 72.4% | [6] 73.8% | [7] 83.8% | [8] 44.5% | [9] 64.1% | [17] 87.1% | [11] 32% | [12] 49.7% | [13] 72.8% | [14] 74.3% | [15] 26.1%
active: [10] -11.1%

CCOC(=O)c1[nH]c(C)c(C(=O)O)c1C
inactive: [1] 97.6% | [2] 96.6% | [3] 105% | [4] 113% | [5] 118% | [18] 108% | [6] 115% | [7] 131% | [8] 107% | [9] 109% | [10] 110% | [11] 107% | [12] 78.9% | [13] 116% | [14] 107% | [15] 110%

O=c1cc(-c2ccccc2)[nH]c2c1CCCC2
inactive: [1] 30.5% | [2] 21.3% | [3] 39.7% | [4] 39.3% | [16] 49.8% | [18] 44.3% | [7] 16.3% | [9] 22.8% | [17] 53.7% | [11] 24.2% | [12] 17.2% | [13] 27.9% | [15] 26.3%
active: [8] -40.8% | [10] -12.9%

N#CCCN(CCCN1CCOCC1)CN1C(=O)c2ccccc2C1=O
inactive: [1] 71.8% | [2] 108% | [3] 111% | [4] 106% | [18] 102% | [6] 120% | [7] 113% | [8] 109% | [9] 96% | [17] 128% | [10] 108% | [11] 114% | [12] 95.8% | [13] 109% | [14] 101% | [15] 112%

CC1(C)N=C(N)N=C(N)N1c1cccc(Br)c1
inactive: [1] 49.4% | [2] 43.9% | [3] 33.1% | [16] 49.7% | [5] 44.3% | [18] 54.9% | [6] 52.8% | [9] 80.9% | [17] 46.7% | [10] 26.3% | [11] 36.6% | [12] 23.6% | [13] 22.9% | [14] 23.4% | [15] 40.6%

CC(C)(O)C#CC#CC(C)(C)O
inactive: [1] 97.9% | [2] 92.1% | [3] 99.2% | [4] 97.8% | [16] 104% | [18] 102% | [7] 100% | [8] 96.9% | [17] 93.7% | [10] 103% | [11] 104% | [12] 101% | [13] 96.5% | [14] 96.4% | [15] 108%

CC1(C(=O)O)NC(C(=O)O)Cc2c1[nH]c1ccccc21 (stereo not given)
inactive: [1] 92.8% | [2] 95.4% | [3] 104% | [4] 101% | [16] 105% | [18] 107% | [7] 109% | [8] 104% | [9] 95.7% | [17] 119% | [10] 94.6% | [11] 97.8% | [12] 98% | [13] 92.6% | [14] 104% | [15] 103%

Nc1nc(N)c2cc(S(=O)(=O)c3cccc(C(F)(F)F)c3)ccc2n1
inactive: [1] 46% | [2] 63.1% | [3] 40.7% | [4] 48% | [5] 72.8% | [18] 39.5% | [6] 79.2% | [7] 80.1% | [8] 52.6% | [9] 74.1% | [17] 76.8% | [10] 31.7% | [11] 25.4% | [12] 43.1% | [13] 15.6% | [14] 37.4% | [15] 53.1%

CCCC(=O)Nc1ccc2c(c1)CN1C(=O)c3ccccc3C1=N2
inactive: [1] 103% | [2] 106% | [3] 98.2% | [16] 107% | [18] 111% | [6] 102% | [7] 119% | [8] 99.5% | [9] 101% | [17] 107% | [10] 106% | [11] 105% | [12] 96% | [13] 102% | [14] 85.4% | [15] 97.5%

Cc1cc(C)c(N)c(S(=O)(=O)O)c1
inactive: [1] 81.4% | [2] 92.4% | [3] 104% | [16] 98.9% | [5] 94.6% | [18] 108% | [6] 113% | [9] 93.2% | [10] 98.9% | [11] 111% | [12] 92.1% | [13] 93.6% | [14] 91.2% | [15] 115%

CCN1C(=O)/C(=C/C=C/N(C)c2ccccc2)SC1=S
inactive: [1] 73.4% | [2] 86.8% | [3] 69.2% | [4] 102% | [5] 41.3% | [6] 81.4% | [7] 58.6% | [8] 81.5% | [9] 79.8% | [17] 80.5% | [10] 93.9% | [11] 106% | [12] 88.6% | [13] 95.1% | [15] 106%

COS(=O)(=O)c1ccc(Br)cc1
inactive: [1] 135% | [2] 111% | [3] 98.6% | [4] 93.4% | [16] 107% | [7] 114% | [8] 93.7% | [9] 93.9% | [17] 113% | [10] 110% | [11] 97.5% | [12] 97.3% | [13] 93.9% | [14] 99.8% | [15] 91.7%

COc1cc(C(=O)NC(=S)Nc2ccc3ccccc3c2)cc(OC)c1OC
inactive: [1] 87.4% | [2] 88.9% | [3] 104% | [4] 99.9% | [18] 95.5% | [7] 94.5% | [8] 51.5% | [9] 91.2% | [17] 121% | [11] 74% | [12] 93.2% | [13] 104% | [14] 99.5% | [15] 95.5%
